Data from PubChem BioAssay AID463173 (ICCB-Longwood Screening Facility, Harvard Medical School, 2010).
The campaign covered roughly 52,000 compounds. About 4,300 (8.3%) were called active. No stated cut-off is given here; in the data, active means survival mostly below about 52% (no sharp cut-off); inactive means mostly above about 56%. This excerpt belongs to a sample that is enriched for actives.

System: DeltatarO mutant
Test: S. aureus survival, RN4220 and DeltatarO strains – OD600, teichoic acid synthesis inhibitors, primary screen (AID 463173)
Settings: S. aureus RN4220 wild type/DeltatarO growth, OD600, 18 h, active compounds read low, screened at 18.75 µg/mL (by protocol)

**Q.** How did the survival turn out when CCc1ccc(NC(=O)CCCc2nc(-c3ccco3)no2)cc1 was run?
**A.** Its survival is 81% (inactive).

**Q.** With CN(C)c1ccc(CN(Cc2ccco2)C(=O)COc2ccc(F)cc2)cc1 as the molecule, how does the survival read?
**A.** The survival was 91% (inactive).

**Q.** For CCOc1ccc(CN2C(=O)c3ccccc3Sc3ccc(C(=O)NCCc4ccccc4)cc32)cc1, which survival is on record?
**A.** Its survival is 58% (inactive).

**Q.** Which survival does the source give for COc1ccc(OCc2ccc(-c3nc(C#N)c(N4CCN(c5cccc(Cl)c5)CC4)o3)o2)cc1 here?
**A.** The survival was 75% (inactive).

**Q.** How did the survival turn out when CCOc1ccc(-n2nc(CO)c(C(=O)NCc3cccnc3)n2)cc1 was run?
**A.** Its survival is 44% (active).

**Q.** CCNc1ccc(-c2nc(-c3ccco3)no2)cc1[N+](=O)[O-] was tested. Which survival did it give?
**A.** The survival was 51% (inactive).

**Q.** For CCNc1ccc(-c2nc(-c3ccccn3)no2)cc1[N+](=O)[O-], which survival is on record?
**A.** Its survival is 60% (inactive).

**Q.** For Cn1c(=N)n(CC(=O)c2ccc(-c3ccccc3)cc2)c2ccccc21, which survival is on record?
**A.** Its survival is 106% (inactive).

**Q.** How did the survival turn out when CC(NC(=O)CN1C(=O)COc2ccc(S(=O)(=O)N3CCCCCC3)cc21)c1ccccc1 (stereo not drawn) was run?
**A.** The survival was 68% (inactive).

**Q.** Which survival does the source give for Cc1nn(S(=O)(=O)c2ccc(F)cc2)c(C)c1S(=O)(=O)N1CCCCC1 here?
**A.** Its survival is 72% (inactive).

**Q.** For CCn1c(SCc2ccccc2)nnc1-c1cccnc1, which survival is on record?
**A.** Its survival is 75% (inactive).

**Q.** For CCc1cccc(NC(=O)C2CCN(S(=O)(=O)c3cccc(-c4noc(C)n4)c3)CC2)c1, which survival is on record?
**A.** The survival was 73% (inactive).

**Q.** How did the survival turn out when COc1ccc(C(=O)Oc2ccc(C(c3c(C)[nH][nH]c3=O)c3c(C)[nH][nH]c3=O)cc2)cc1 was run?
**A.** The survival was 80% (inactive).

**Q.** CCCN(C(=O)c1coc(=O)c2ccccc12)c1ccccc1C was tested. Which survival did it give?
**A.** The survival was 56% (active).

**Q.** With COC(=O)c1ccccc1NC(=O)CN1C(=O)COc2ccccc21 as the molecule, how does the survival read?
**A.** Its survival is 69% (inactive).

**Q.** Which survival does the source give for COc1cc(C(Nc2ccc(S(=O)(=O)NCC3CCCO3)cc2)C(=O)NC(C)(C)C)cc(OC)c1OC (stereo not drawn) here?
**A.** Its survival is 109% (inactive).

**Q.** Which survival does the source give for O=C(c1cc2c(Cl)nc3ccccc3c2s1)N1CCCCC1 here?
**A.** The survival was 46% (active).

**Q.** For Nc1nnc(CSCc2ccccc2)s1, which survival is on record?
**A.** The survival was 109% (inactive).

**Q.** With Cc1ccc(S(=O)(=O)c2nnn3c2nc(N(C)Cc2ccccc2)c2cc(Cl)ccc23)cc1C as the molecule, how does the survival read?
**A.** Its survival is 108% (inactive).

**Q.** With CC(C)c1ccc(C2c3c(-c4ccccc4O)n[nH]c3C(=O)N2CCc2ccccc2)cc1 (stereo not drawn) as the molecule, how does the survival read?
**A.** Its survival is 50% (inactive).

**Q.** With CCOC(=O)c1ccc(NC(=O)c2cnn(-c3ccc(C)cc3C)c2C2CCN(C(=O)OC(C)(C)C)CC2)cc1 as the molecule, how does the survival read?
**A.** The survival was 93% (inactive).

**Q.** For CCN(CC)CCOC(=O)c1ccc(NC(=O)c2cc3cc(OC)ccc3oc2=O)cc1, which survival is on record?
**A.** The survival was 73% (inactive).

**Q.** COc1ccc(CNC(=O)CSc2nc3cc4c(cc3cc2C#N)OCCO4)cc1 was tested. Which survival did it give?
**A.** The survival was 96% (inactive).

**Q.** Which survival does the source give for COC(=O)c1ccccc1NC(=O)c1nc(S(=O)(=O)Cc2ccccc2F)ncc1Cl here?
**A.** The survival was 110% (inactive).

**Q.** For Cc1cccc(NC(=O)Cn2c(=O)n(CCCCCC(=O)NCc3ccccc3)c(=O)c3sccc32)c1, which survival is on record?
**A.** Its survival is 62% (inactive).

**Q.** CN(C)c1ccc(-c2nc(-c3cccs3)c(-c3cccs3)[nH]2)cc1 was tested. Which survival did it give?
**A.** The survival was 47% (active).

**Q.** Which survival does the source give for O=c1c2sc3ccccc3c2n(Cc2cccc(Cl)c2)c(=O)n1Cc1ccc(F)cc1 here?
**A.** The survival was 68% (active).

**Q.** For COc1ccc(NC(=O)c2c(NCc3cccs3)sc3c2CCCCC3)c(OC)c1, which survival is on record?
**A.** The survival was 69% (inactive).

**Q.** How did the survival turn out when COc1ccc(Cl)cc1NC(=O)NCCc1c(C)nn(C)c1C was run?
**A.** Its survival is -1% (active).

**Q.** How did the survival turn out when COc1ccc(-n2c(CNc3ccccc3Cl)nnc2SCC(N)=O)cc1 was run?
**A.** Its survival is 86% (inactive).

**Q.** Which survival does the source give for CC(=O)N1CCc2cc(Br)cc(S(=O)(=O)CCC(=O)N3CCN(c4ccc(F)cc4)CC3)c21 here?
**A.** Its survival is 67% (inactive).

**Q.** With CCOC(=O)CSc1nc2c([nH]c3ccccc32)c(=O)n1-c1ccc(OCC)cc1 as the molecule, how does the survival read?
**A.** The survival was 99% (inactive).

**Q.** With O=c1cc(O)c2ccccc2[nH]1 as the molecule, how does the survival read?
**A.** Its survival is 75% (inactive).

**Q.** Which survival does the source give for Cc1cc(=O)n(Cc2ccccc2)c2c1c(C)nn2C here?
**A.** The survival was 20% (active).

**Q.** For CCOc1ccccc1Nc1cc(-c2ccccc2)nc(C)n1, which survival is on record?
**A.** The survival was 60% (inactive).

**Q.** Cc1ccc(-c2nc(S(=O)(=O)c3ccc(C)cc3)c(N3CCCCCC3)o2)cc1 was tested. Which survival did it give?
**A.** The survival was 70% (inactive).

**Q.** COc1ccc(-n2c(SCC(=O)NCc3ccccc3)nc3c([nH]c4ccccc43)c2=O)cc1 was tested. Which survival did it give?
**A.** Its survival is 93% (inactive).

**Q.** How did the survival turn out when Cc1ccc(-n2ncc3c(NCCC4=CCCCC4)ncnc32)cc1C was run?
**A.** Its survival is 119% (inactive).

**Q.** For Cc1ccccc1CN(Cc1ccco1)C(=O)c1cc2ccccc2oc1=O, which survival is on record?
**A.** The survival was 44% (active).

**Q.** With CCc1cc(C(=O)N2CCN(c3ccccc3)CC2)no1 as the molecule, how does the survival read?
**A.** Its survival is 48% (inactive).

**Q.** For COc1ccc(C(=O)Oc2c(Sc3ccccc3)c(C)nn2-c2ccccc2)c(OC)c1, which survival is on record?
**A.** The survival was 114% (inactive).

**Q.** CC1C(=O)N2CCCc3cc(S(=O)(=O)N4CCC(C(N)=O)CC4)cc1c32 (stereo not drawn) was tested. Which survival did it give?
**A.** The survival was 0% (active).

**Q.** Which survival does the source give for COc1ccc(/C=C/c2nc3ccccc3c(=O)n2-c2cccc(C(F)(F)F)c2)cc1 here?
**A.** The survival was 91% (inactive).

**Q.** Which survival does the source give for CCOc1ccc(Nc2c(S(=O)(=O)c3ccc(Cl)cc3)cnc3ccc(OCC)cc23)cc1 here?
**A.** The survival was 66% (inactive).

**Q.** How did the survival turn out when COc1cccc(CCNC(=O)c2c(O)nc3ccccn3c2=O)c1 was run?
**A.** Its survival is 48% (active).

**Q.** Which survival does the source give for C/C(Cc1ccccc1)=N\NC(=O)c1cc(C(C)(C)C)[nH]n1 here?
**A.** The survival was 101% (inactive).

**Q.** With O=C(Nc1ccc(F)cc1)N1CCCC(c2nc3c(nnn3Cc3ccccc3Cl)c(=O)[nH]2)C1 (stereo not drawn) as the molecule, how does the survival read?
**A.** The survival was 88% (inactive).

**Q.** O=C1CN=C(Nc2ccccc2Cl)N1Cc1ccccc1 was tested. Which survival did it give?
**A.** The survival was 110% (inactive).

**Q.** How did the survival turn out when COc1ccc(C(=O)NCC(c2ccco2)S(=O)(=O)c2cccs2)cc1 (stereo not drawn) was run?
**A.** Its survival is 100% (inactive).

**Q.** With Cc1cccc(CNC(=O)c2oc3c(c2C)-c2nn(Cc4cccc(Cl)c4)cc2CC3)c1 as the molecule, how does the survival read?
**A.** Its survival is 97% (inactive).

**Q.** Which survival does the source give for Cc1ccccc1N1CCN(S(=O)(=O)c2nnc(NC(=O)c3ccccc3)s2)CC1 here?
**A.** The survival was 26% (active).

**Q.** CCCN(Cc1cc2cc(C)ccc2[nH]c1=O)C(=O)c1cccc(Cl)c1 was tested. Which survival did it give?
**A.** The survival was 73% (inactive).

**Q.** How did the survival turn out when COc1cccc(NC(=O)CN2C=NS(=O)(=O)c3ccccc32)c1 was run?
**A.** The survival was 122% (inactive).

**Q.** CCOc1cc(C)c(C(C)C)cc1S(=O)(=O)n1ccnc1CC was tested. Which survival did it give?
**A.** The survival was -3% (active).

**Q.** For Cc1ccc(CNC(=O)c2ccc3c(c2)N(Cc2ccccc2Cl)C(=O)CS3)cc1, which survival is on record?
**A.** The survival was 50% (inactive).

**Q.** For COc1ccc(-c2[nH]c(-c3ccccc3)nc2SCC(=O)NC2CCCC2)cc1, which survival is on record?
**A.** The survival was 67% (inactive).

**Q.** With O=C(Cn1cc(S(=O)(=O)Cc2ccccc2F)c2ccccc21)NCc1ccccc1 as the molecule, how does the survival read?
**A.** The survival was 87% (inactive).

**Q.** Which survival does the source give for Cc1ccc2nc(N(Cc3cccnc3)C(=O)C3COc4ccccc4O3)sc2c1 (stereo not drawn) here?
**A.** The survival was 94% (inactive).
